Over roughly 1,600 compounds, “Hit score” has its median near 0.13; the highest 2% begin near 0.46. What follows is part of a selection rich in the highest values, with near analogues and random picks from the rest. *1 amine or outer side, *2 acyl side, *3 side chain or, on linkers, in order; H or OH if unused. Where a SMILES comes first, the peptide text is derived from it. Bridges are numbered along the chain shown (N, C = ends). [ ]: non-standard residue; d: D form. The star is where a group is joined. pTerphenylCO(4''-OnC5H11) = CCCCCOc1ccc(-c2ccc(-c3ccc(C(=O)*)cc3)cc2)cc1; Orn(4R-OH,5R-OH) = O=C([C@H](C[C@@H](O)[C@@H](O)N[*:3])N[*:1])[*:2]; hTyr(3S-OH,4S-OH) = N[C@H](C(=O)O)[C@H](O)[C@@H](O)c1ccc(O)cc1; Pro(3S-OH,4S-Me) = C[C@H]1CN[C@H](C(=O)O)[C@H]1O; Hyp = O=C(O)[C@@H]1C[C@@H](O)CN1

This note sets out measurements from ChEMBL document CHEMBL4303122, “Identification of potential treatments for COVID-19 through artificial intelligence-enabled phenomic analysis of human cells infected with SARS-CoV-2” (2020).

In this experiment the test system is SARS-CoV-2. Kind of experiment: Antiviral activity against SARS-CoV-2 (USA-WA1/2020 strain) measured by imaging in HRCE cells at MOI 0.4 after 96 hrs (reported as hit score from 0-1 for on-disease vs off-disease activity: scores >0.6 considered hits). The format is functional, Homo sapiens.
As for `C=CCOc1ccccc1OCC(O)CNC(C)C` (configuration not stated) [OXPRENOLOL], the Hit score is 0.08363. With `COc1cc(N2CCC(N3CCN(C)CC3)CC2)ccc1Nc1ncc(Cl)c(Nc2ccccc2P(C)(C)=O)n1` [BRIGATINIB] the figure was 0.1463; with `O=[N+]([O-])c1cncn1CCN1CCOCC1` [NIMORAZOLE], 0.1444; with `CCCCc1cc2ccccc2c(OCCN(C)C)n1` [DIMETHISOQUIN], 0.1395. For `CCCCCOc1ccc(-c2ccc(-c3ccc(C(=O)N[C@H]4C[C@@H](O)[C@@H](O)NC(=O)[C@@H]5[C@@H](O)[C@@H](C)CN5C(=O)[C@H]([C@@H](C)O)NC(=O)[C@H]([C@H](O)[C@@H](O)c5ccc(O)cc5)NC(=O)[C@@H]5C[C@@H](O)CN5C(=O)[C@H]([C@@H](C)O)NC4=O)cc3)cc2)cc1` [ANIDULAFUNGIN] ({pTerphenylCO(4''-OnC5H11)}-[Orn(4R-OH,5R-OH)]T[Hyp][hTyr(3S-OH,4S-OH)]T[Pro(3S-OH,4S-Me)]; lactam 1-C), the Hit score was found to be 0.1907. The compound `N#Cc1ccnc(N2C(=O)CC[C@H]2C(=O)N(c2cncc(F)c2)[C@H](C(=O)NC2CC(F)(F)C2)c2ccccc2Cl)c1` [IVOSIDENIB] gave a Hit score of 0.2722. In turn, `CCCCc1oc2ccc(NS(C)(=O)=O)cc2c1C(=O)c1ccc(OCCCN(CCCC)CCCC)cc1` [DRONEDARONE] had a Hit score of 0.03796.

Take `CO[C@H]1C[C@@H]2CC[C@@H](C)[C@@](O)(O2)C(=O)C(=O)N2CCCC[C@H]2C(=O)O[C@H]([C@H](C)C[C@@H]2CC[C@@H](OC(=O)C(C)(CO)CO)[C@H](OC)C2)CC(=O)[C@H](C)/C=C(\C)[C@@H](O)[C@@H](OC)C(=O)[C@H](C)C[C@H](C)/C=C/C=C/C=C/1C` [TEMSIROLIMUS]: the Hit score worked out at 0.4599. With `C#C[C@]1(OC(C)=O)CC[C@H]2[C@@H]3CCC4=CC(=O)CC[C@@H]4[C@H]3CC[C@@]21C` [NORETHINDRONE ACETATE], the Hit score came out at 0.06494. In turn, `CNC(=O)c1cc(Oc2ccc(NC(=O)Nc3ccc(Cl)c(C(F)(F)F)c3)cc2)ccn1` [SORAFENIB] registered a Hit score of 0.2484. With `CO/N=C(\C(=O)N[C@@H]1C(=O)N2C(C(=O)O)=C(CSc3nnnn3C)CS[C@H]12)c1csc(N)n1` [CEFMENOXIME] the figure was 0.1641; with `CC(C)Cc1ccc(C(C)C(=O)OCc2ccccn2)cc1` (configuration not stated) [IBUPROFEN PICONOL], 0.1126. Consider `Cc1cn(-c2cc(NC(=O)c3ccc(C)c(Nc4nccc(-c5cccnc5)n4)c3)cc(C(F)(F)F)c2)cn1` [NILOTINIB], for which the Hit score is recorded as 0.4816.

In turn, `COc1cccc(Nc2c(C(N)=O)cnc3c(C)cc(S(=O)(=O)c4cccc(C(=O)N(C)C)c4)cc23)c1` [GSK-256066] showed a Hit score of -0.006373.

`C[N+]1(CC2CC2)[C@@H]2C[C@@H](OC(=O)[C@H](CO)c3ccccc3)C[C@H]1[C@@H]1O[C@@H]12` (some centres not stated) [CIMETROPIUM] showed a Hit score of 0.08586. As to `Cl.OC[C@H]1NC[C@@H](O)[C@@H](O)[C@@H]1O`, the Hit score was found to be 0.1457. Take `O=C(O)c1cc2ccccc2c(Cc2c(O)c(C(=O)O)cc3ccccc23)c1O` [PAMOIC ACID]: the Hit score is 0.0734.

`OC(CCN1CCCCC1)(c1ccccc1)C1CCCCC1` (stereo not drawn) [TRIHEXYPHENIDYL] yielded a Hit score of 0.4673.

With `O=C(C[S+]([O-])Cc1ccco1)NC/C=C\COc1cc(CN2CCCCC2)ccn1` (configuration not stated) [LAFUTIDINE], the Hit score was 0.2245. On to `OCCOCCN1CCN(C(c2ccccc2)c2ccc(Cl)cc2)CC1` (stereo not drawn) [HYDROXYZINE], for which the Hit score is reported as 0.00308. In the case of `CC(C)OC(=O)CCC/C=C\C[C@@H]1[C@@H](CC[C@@H](O)CCc2ccccc2)[C@H](O)C[C@@H]1O` [LATANOPROST], the Hit score was 0.04489. For the compound `OC[C@H]1OC(O)[C@H](O)[C@@H](O)[C@@H]1O` (some centres not stated) [DEXTROSE], the Hit score came to 0.07162. As to `CCOC(=O)[C@H]1O[C@@H]1C(=O)N[C@@H](CC(C)C)C(=O)NCCC(C)C` [ALOXISTATIN], the Hit score turned out to be 0.7896. Take `N[C@@H](CCN[C@@H](CCN1CC[C@H]1C(=O)O)C(=O)O)C(=O)O`: the Hit score is on record as 0.1041. As to `CC(C)(C)NCC(O)COc1ccc(NC(=O)NC2CCCCC2)cc1` (configuration not stated) [TALINOLOL], the Hit score amounted to 0.1441. In turn, `NC(=O)[C@@H]1CC[C@@H]2CN1C(=O)N2OS(=O)(=O)[O-].[Na+]` [AVIBACTAM SODIUM] had a Hit score of 0.2969. With `C=CCNc1nc(NCC=C)nc(N2CCN(C(c3ccc(F)cc3)c3ccc(F)cc3)CC2)n1` [ALMITRINE] the figure was 0.7206; with `CCn1c(=O)c2c(nc(/C=C/c3ccc(OC)c(OC)c3)n2C)n(CC)c1=O` [ISTRADEFYLLINE], 0.1372. In turn, `Cc1cccc(C)c1NC(=O)CN1CCN(CCCC(c2ccc(F)cc2)c2ccc(F)cc2)CC1` [LIDOFLAZINE] showed a Hit score of 0.2006. In the case of `CO[C@H]1C(=O)[C@]2(C)[C@@H](OC)C[C@H]3OC[C@@]3(OC(C)=O)[C@H]2[C@H](OC(=O)c2ccccc2)[C@]2(O)C[C@H](OC(=O)[C@H](O)[C@@H](NC(=O)OC(C)(C)C)c3ccccc3)C(C)=C1C2(C)C` [CABAZITAXEL], the Hit score came out at -0.8282.

`O=c1ncnc2n([C@H]3O[C@@H](CO)[C@H](O)[C@@H]3O)[nH]cc1-2` [ALLOPURINOL RIBOSIDE] returned a Hit score of 0.1953.

In turn, `CC(C)(C)NCC(O)COc1cccc2c1CCC(=O)N2` (stereo not drawn) [CARTEOLOL] yielded a Hit score of 0.1646. With `N#Cc1cc2c(cc1[N+](=O)[O-])=NC(=O)C(=O)N=2` the figure was 0.1284. In the case of `CC(C)OC(=O)[C@H](C)N[P@](=O)(OC[C@H]1O[C@@H](n2ccc(=O)[nH]c2=O)[C@](C)(F)[C@@H]1O)Oc1ccccc1` [SOFOSBUVIR], the Hit score was 0.2045. Compound `NS(=O)(=O)c1cc(-c2nnn[nH]2)c(NCc2cccs2)cc1Cl` [AZOSEMIDE] had a Hit score of 0.09549. As for `CO[C@@]1(NC(=O)C2SC(=C(C(N)=O)C(=O)O)S2)C(=O)N2C(C(=O)O)=C(CSc3nnnn3C)CS[C@@H]21` (stereo partly drawn) [CEFOTETAN], the Hit score came to 0.1396. As to `COC(=O)OCOc1c2n(ccc1=O)N([C@@H]1c3ccccc3SCc3c1ccc(F)c3F)[C@@H]1COCCN1C2=O` [BALOXAVIR MARBOXIL], the Hit score was 5.7e-05. The compound `COc1ccc2c3c1O[C@H]1C[C@@H](O)C=C[C@@]31CCN(C)C2` [GALANTAMINE] displayed a Hit score of 0.2532. `CC(C)NCC(O)COc1cccc2ccccc12` (configuration not stated) [PROPRANOLOL] showed a Hit score of 0.3664.

`C=C1/C(=C\C=C2/CCC[C@]3(C)[C@@H]([C@H](C)OCCC(C)(C)O)CC[C@@H]23)C[C@@H](O)C[C@@H]1O` [MAXACALCITOL] had a Hit score of -0.1282. Turning to `CN1[C@@H]2CC[C@H]1C[C@@H](OC(=O)[C@H](CO)c1ccccc1)C2` [HYOSCYAMINE], the Hit score was 0.0469. Compound `COc1cc(Nc2ncc(F)c(Nc3ccc4c(n3)NC(=O)C(C)(C)O4)n2)cc(OC)c1OC` [R-406] had a Hit score of 0.1646. With `O=C1[C@H]2CCCC[C@H]2C(=O)N1CCCCN1CCN(c2nsc3ccccc23)CC1` [PEROSPIRONE] the figure was 0.1455. `Sc1ncnc2nc[nH]c12` [MERCAPTOPURINE ANHYDROUS]: the Hit score is listed as 0.2212. With `C[C@H](CCC(=O)O)[C@H]1CC[C@H]2[C@@H]3[C@H](O)C[C@@H]4C[C@H](O)CC[C@]4(C)[C@H]3C[C@H](O)[C@]12C` [CHOLIC ACID] the figure was 0.1604.

In the case of `Cc1ccccc1C(=O)Nc1ccc(C(=O)N2CCCC(N(C)C)c3ccccc32)cc1` (configuration not stated) [MOZAVAPTAN], the Hit score amounted to 0.1836. `Nc1ncnc2c1ncn2[C@@H]1O[C@H](CO)[C@@H](O)[C@@H]1O` [VIDARABINE] yielded a Hit score of -0.02251.

In turn, `CO[C@H]1C[C@@H]2CC[C@@H](C)[C@@](O)(O2)C(=O)C(=O)N2CCCC[C@H]2C(=O)O[C@H]([C@H](C)C[C@@H]2CC[C@@H](O)[C@H](OC)C2)CC(=O)[C@H](C)/C=C(\C)[C@@H](O)[C@@H](OC)C(=O)[C@H](C)C[C@H](C)/C=C/C=C/C=C/1C` [SIROLIMUS] gave a Hit score of 0.6828.

With `Brc1ccc(NC2C3CC4CC(C3)CC2C4)cc1` (configuration not stated), the Hit score worked out at 0.3495. With `CCC(CC)COC(=O)[C@H](C)N[P@](=O)(OC[C@H]1O[C@@](C#N)(c2ccc3c(N)ncnn23)[C@H](O)[C@@H]1O)Oc1ccccc1` the figure was 0.9631.

As for `C[C@H](C(=O)O)c1ccc(-c2ccccc2)c(F)c1` [ESFLURBIPROFEN], the Hit score was 0.1907.

For the compound `CC(C)NCC(O)COc1cccc2[nH]c3ccccc3c12` (configuration not stated) [CARAZOLOL], the Hit score is on record as 0.4815.
